Screens from PubChem BioAssay.
T cruzi growth-1 – T. cruzi proliferation inhibition; T. cruzi beta-gal in NIH3T3, GalScreen luminescence, 90 h; inhibition, % at 8.34 µM; 5.9% of 77,000 active;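 active means mean inhibition above about 93%, with at least 55% of replicates each passing it, limit read from the data, passing the limit was not always enough; inconclusive means only one of those two conditions holds; inactive means neither condition holds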
C diff growth – C. difficile growth inhibition. Clostridium difficile clinical isolate growth, OD600, 24 h; active compounds read low. growth activity, negative = inhibition, % at 16 µg/mL (by protocol). 0.25% of 86,000 active;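 active means mean growth activity at or below -80% and every replicate also at or below -80%; inconclusive means mean at or below -80% but some replicate above -80%; inactive means mean growth activity above -80%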
Pf Dd2 inh – P. falciparum Dd2 growth inhibition. 2.3% of 94,000 active. activity change, % at 10 µM. SYBR Green, 72 h; active compounds read low; in the data active means activity change below about -80%; inconclusive means no clear call, values can overlap the other calls
T cruzi growth-2 – inhibitors of T. cruzi proliferation. shares compounds with T cruzi growth-1. AID 651739. 72% of 5,600 active. T. cruzi beta-gal in NIH3T3, GalScreen luminescence, 90 h. inhibition, % at 8.35 µM;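 active means mean replicate inhibition above about 95% and at least 55% of replicates individually reaching it, limit read from the data; inconclusive means only one of the two criteria is met; inactive means neither criterion is met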
T cruzi growth-3 – inhibitors of T. cruzi proliferation; shares compounds with T cruzi growth-1; T. cruzi beta-gal in NIH3T3, GalScreen luminescence, 90 h; inhibition, % at 2.09 µM; 21% of 5,600 active; AID 651740;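 active means mean inhibition above about 95%, with at least 55% of replicates also reaching it, limit read from the data; inconclusive means meets just one of the two conditions; inactive means meets neither condition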
NIH3T3 tox – NIH/3T3 (mouse) viability loss; shares compounds with T cruzi growth-1; NIH/3T3 viability, CellTiter-Glo ATP luminescence, 90 h; cytotoxicity (signal decrease), % at 8.35 µM; 14% of 5,600 active;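 active means mean signal decrease across replicates above about 35% based on untreated-well scatter, with enough replicates individually passing, limit read from the data; inconclusive means no rule stated though some were filed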
NIH3T3 tox 2 – cytotoxicity in mouse NIH/3T3 fibroblasts | shares compounds with T cruzi growth-1 | NIH/3T3 viability, CellTiter-Glo ATP luminescence, 90 h | 56% of 5,600 active | inhibition, % at 24.9 µM | AID 651744;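 active means mean loss of cell viability signal at or above a set limit, and enough replicates individually reaching it; inconclusive means meets only the mean limit or only the replicate share; inactive means meets neither condition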
Of the large screens only hits and unclear results are named; the others gave an inactive call (follow-up assays come after a bar, where shown); ! = repeats disagree. This is a sample that favours compounds with a hit; in the whole collection about 6.8% have one here.

COc1ccc(NC(=O)Nc2ccc3c(c2)C(=O)N([C@H](C)CO)C[C@H](C)[C@@H](CN(C)S(C)(=O)=O)OCCCC[C@H](C)O3)cc1	none
CO[C@@H]1CN(C)C(=O)c2ccc(NC(C)=O)cc2OC[C@@H](C)N(Cc2ccncc2)C[C@@H]1C	none (no result: T cruzi growth-1)
C[C@H]1CCCCO[C@H](CN(C)Cc2ccc(C(F)(F)F)cc2)[C@@H](C)CN([C@@H](C)CO)C(=O)c2cc(NC(=O)Nc3ccc4c(c3)OCO4)ccc2O1	none (no result: C diff growth)
Cc1ccccc1-c1ccc([C@@H]2[C@H]3CN(C(=O)c4cccnc4)CCCCN3[C@H]2CO)cc1	none
O=C(NC1CCCC1)N1CCCCN2[C@H](CO)[C@H](c3ccc(/C=C/c4ccccc4)cc3)[C@H]2C1	T cruzi growth-1 110 | T cruzi growth-2 100 | T cruzi growth-3 117 | NIH3T3 tox inactive | NIH3T3 tox 2 104
COc1ccc(CNC(=O)C[C@@H]2C[C@H]3c4cc(NC(=O)C5CCC5)ccc4O[C@H]3[C@@H](CO)O2)cc1	none (no result: T cruzi growth-1)
O=C(O)C[C@H]1C[C@@H]2c3cc(NC(=O)C4CCOCC4)ccc3O[C@@H]2[C@H](CO)O1	none (no result: T cruzi growth-1)
C[C@@H]1CN([C@H](C)CO)C(=O)c2cc(NC(=O)Nc3ccc(C(F)(F)F)cc3)ccc2O[C@@H](C)CCCCO[C@H]1CN(C)Cc1ccc2c(c1)OCO2	T cruzi growth-1 inconclusive, C diff growth -100 | T cruzi growth-2 inconclusive | T cruzi growth-3 103 | NIH3T3 tox inactive | NIH3T3 tox 2 104
C[C@@H]1CCCCO[C@@H](CN(C)C(=O)Cc2ccccc2)[C@H](C)CN([C@H](C)CO)C(=O)c2cc(NS(=O)(=O)c3ccccc3)ccc2O1	none (no result: T cruzi growth-1, C diff growth)
C/C=C/c1ccc([C@H]2[C@@H](CO)N3CCCCN(C(=O)Nc4ccccc4F)C[C@@H]23)cc1	T cruzi growth-1 109.6 | T cruzi growth-2 98.1 | T cruzi growth-3 inactive | NIH3T3 tox inactive | NIH3T3 tox 2 inactive
COc1ccc(S(=O)(=O)N[C@@H]2CC[C@H](CCn3cc(-c4cccc(F)c4)nn3)O[C@H]2CO)cc1	none
C[C@H]1CN([C@@H](C)CO)S(=O)(=O)c2ccc(C#Cc3ccccc3F)cc2O[C@@H]1CN(C)C(=O)Cc1ccccc1	T cruzi growth-1 120.8 | T cruzi growth-2 105.7 | T cruzi growth-3 106.8 | NIH3T3 tox inactive | NIH3T3 tox 2 103.0
C[C@H]1CN([C@@H](C)CO)C(=O)c2cc(/C=C/c3ccccc3)cnc2O[C@H]1CN(C)C(=O)NC1CCCCC1	none (no result: T cruzi growth-1)
COc1cccc(-c2ccc([C@@H]3[C@H]4CN(C(=O)c5ccc(F)cc5)CCCCN4[C@H]3CO)cc2)c1	none
Cn1cnc(S(=O)(=O)N2CC[C@@H]3[C@H](CO)Nc4ccc(-c5cccc(F)c5)cc4[C@@H]32)c1	none
C[C@@H]1CN([C@H](C)CO)C(=O)c2cc(NC(=O)CCC(F)(F)F)ccc2O[C@@H](C)CCCCO[C@H]1CN(C)C(=O)CCC(F)(F)F	none (no result: T cruzi growth-1)
CO[C@@H]1CN(C)C(=O)c2ccc(NC(=O)C3CC3)cc2OC[C@@H](C)N(CC2CCCC2)C[C@H]1C	none (no result: T cruzi growth-1)
C[C@@H]1CN([C@@H](C)CO)C(=O)c2cc(NC(=O)Nc3ccc4c(c3)OCO4)ccc2O[C@@H](C)CCCCO[C@H]1CN(C)C(=O)C1CCCCC1	none
Cc1cc(C(=O)Nc2cccc3c2O[C@@H](CN(C)Cc2ccc(C(=O)Nc4ccccc4N)cc2)[C@@H](C)CN([C@H](C)CO)C3=O)n(C)n1	T cruzi growth-1 106, Pf Dd2 inh -85 | T cruzi growth-2 104 | T cruzi growth-3 98 | NIH3T3 tox inactive | NIH3T3 tox 2 inactive
Cn1cnc(S(=O)(=O)N2CC[C@@H]3[C@@H](CO)Nc4ccc(-c5ccc(F)cc5)cc4[C@@H]32)c1	T cruzi growth-1 inconclusive | T cruzi growth-2 105 | T cruzi growth-3 inactive | NIH3T3 tox inactive | NIH3T3 tox 2 inactive
C[C@@H]1CCCCO[C@H](CN(C)S(=O)(=O)c2ccc(Cl)cc2)[C@@H](C)CN([C@H](C)CO)C(=O)c2cc(NC(=O)Nc3ccc(F)cc3)ccc2O1	none
C[C@H](CO)N1C[C@H](C)[C@@H](CN(C)S(=O)(=O)c2ccc(F)cc2)OCCCC[C@H](C)Oc2ccc(NS(=O)(=O)c3ccc(Cl)cc3)cc2C1=O	T cruzi growth-1 100 | T cruzi growth-2 inconclusive | T cruzi growth-3 inconclusive | NIH3T3 tox 48 | NIH3T3 tox 2 27
CCC(=O)N1CCC2(CC1)CN(C(=O)CN1CCOCC1)[C@H](CO)c1[nH]c3cc(OC)ccc3c12	none (no result: T cruzi growth-1)
